# Bioassay records: PubChem, National Center for Advancing Translational Sciences (NCATS)
# A selection: hits, their analogues and other compounds. The true share with any hit is near 2.3%.
# WRN helicase inh = WRN helicase (human) inhibition. Q14191. WRN helicase unwinding, fluorescent forked duplex, kinetic. Potency, µM (series often up to 114 µM), for the others: at the top dose activity change, negative = inhibition, hits mostly inhibitors. 0.46% of 360,000 active. AID 651768; also: % is scaled to controls: 0 for no effect and ±100 for the full control effect; nearly all actives have a fitted effect of over 55% in size
#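 Screening of the MLSMR collection measured strand separation of a quenched forked DNA duplex (100 nM) by 20 nM WRN with 2 mM ATP, all final. Compounds were preincubated with enzyme 15 min at room temperature.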
# Pol eta inh-1 = DNA polymerase eta (human) inhibition. Q9Y253. recombinant Pol eta, fluorescent DNA replication assay. Potency, µM (titrated, usually from 114 µM), for the others: at the top dose activity change, negative = inhibition, most hits filed as inhibitors. 1.2% of 390,000 active. AID 588591; also: % is scaled to controls: 0 for no effect and ±100 for the full control effect
#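 Pol eta (10 nM) was preincubated with compounds for 15 min at room temperature, after which fluorescent replication substrate (50 nM final) was added to start the reaction. Fluorescence was read kinetically at 0 and 10 min.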
# Pol kappa inh-1 = blocks human DNA polymerase kappa activity. 0.53% of 400,000 active. purified Pol kappa, fluorescent DNA synthesis assay, 10 min. Potency, µM (series often up to 107 µM), for inactives: top-dose activity, negative = inhibition, most hits filed as inhibitors; also: % is scaled to controls: 0 for no effect and ±100 for the full control effect
#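 10 nM Pol kappa preincubated 15 min at room temperature with compounds, then reaction started with substrate at 50 nM final. Fluorescence read kinetically at 0 and 10 min; buffer-only wells served as negative control.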
# Pol iota inh = blocks human DNA polymerase iota activity. Q9UNA4. 1% of 390,000 active. Potency, µM (series often up to 115 µM), inactives show at the highest dose activity, negative = inhibition, most hits filed as inhibitors. Pol iota fluorescent replication assay, 10 min. AID 588590
#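 Pol iota at 10 nM preincubated 15 min with compounds at room temperature; reaction started with fluorescent substrate, 50 nM final. Fluorescence read kinetically at 0 and 10 min; buffer-only wells as negative control.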
# Pol beta inh = blocks human DNA polymerase beta activity. Pol beta primer extension/strand displacement, fluorescence kinetic. 1.3% of 340,000 active. Potency, µM (top dose mostly 114 µM), without a hit: top-dose activity change, negative = inhibition, most hits filed as inhibitors. P06746. AID 485314; also: % is scaled to controls: 0 for no effect and ±100 for the full control effect
#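 Pol beta (10 nM) was preincubated with compound for 15 min at room temperature. The reaction was then started with 50 nM substrate and read immediately and after a further 10 min at room temperature.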
# POLI cherry-pick = Human Pol iota inhibitor confirmatory assay; shares compounds with Pol kappa inh-1; Pol iota primer extension, TAMRA/BHQ fluorescence; AID 720496; Potency, µM, hits mostly inhibitors; 77% of 1,500 active
# Pol kappa inh-2 = confirmation of human DNA polymerase kappa inhibitors; shares compounds with Pol eta inh-1; purified Pol-kappa, fluorescent strand-displacement substrate; Potency, µM, actives largely listed as inhibitors; 76% of 920 active; AID 720501
# Pol eta inh-2 = Pol eta (human) inhibition, cherry-pick confirmation | shares compounds with Pol eta inh-1 | Pol eta primer extension, TAMRA/BHQ fluorescence, 10 min | Potency, µM, most hits filed as inhibitors | 64% of 2,600 active | AID 720502
# Active calls of the source: *; ? = inconclusive; / = not tested or not shown; [ ] = remark or other dose. Calls follow the shape of the dose curve; as a rule, active = well fitted curve in the direction sought with a large enough effect; inconclusive = small, poorly fitted or top-dose-only effect, or another doubt; inactive = no such curve, though single readings can be large; an effect the other way counts as inactive or inconclusive. Potency is read from the fitted curve at half-maximal effect.
SMILES,WRN helicase inh,Pol eta inh-1,Pol kappa inh-1,Pol iota inh,Pol beta inh,POLI cherry-pick,Pol eta inh-2,others
COC(=O)c1ccc(NC(=O)c2ccc(NC(=O)c3ccco3)cc2)cc1,-14%,?,-10%,?,-1%,?,/,
COc1ccccc1-c1ccc(C(=O)O)o1,-21%,-8%,-9%,-2%,3%,/,/,
COc1ccc2[nH]c3nc(SCC(=O)NNC(=O)c4ccc(OC)c(OC)c4)nnc3c2c1,-34%,?,3%,0%,15%,/,/,
Cc1cc2c(cc1C)N[C@]1(C[C@H]3CCCC(=O)N4CC[C@@H](C1)[C@@H]34)C(=NCc1ccccc1)N2,/,/,4%,27%,/,/,/,
COc1ccc(/C=C2\C(=O)NC(=S)N2C(=O)c2ccc(F)cc2)cc1,?,25µM*,-5%,?,14µM*,84*,?,Pol kappa inh-2=67*
CCN(C(=O)c1ccc2c(c1)N(Cc1cccc(Cl)c1)C(=O)c1ccccc1S2=O)c1ccccc1 (centres undefined),/,-25%,-1%[60.1 µM],-13%,-26%,/,/,
CN(CC(=O)Nc1c(Cl)cccc1Cl)C(=O)c1cccc(-n2cccc2)c1,50µM*,20µM*,79µM*,14µM*,/,17*,30*,
O=C(COC(=O)c1cc2c(s1)CCC2)Nc1ccc(F)cc1,?,18µM*,32µM*,20µM*,8.9µM*,24*,24*,
O=C1NC(=Nc2ccc3ccccc3c2)S/C1=C/c1ccco1,-4%[11.6 µM],35µM*,?,?,8.9µM*,38*,?,Pol kappa inh-2=27*
Cc1ccc(OCC(=O)Nc2sc3c(c2C#N)CC(C)(C)NC3(C)C)cc1,3%,-4%,-7%,133%,-17%,/,/,
CCc1cccc2cc(C(O)CNC(C)(C)C)oc12 (centres undefined),/,/,-17%[60.1 µM],/,/,/,/,
CC(C)(C)c1ccc(C(=O)C[n+]2ccc(Cl)c3ccc(Cl)cc32)cc1,/,/,-3%,7%,/,/,/,
CC[C@H](C)[C@H](NC(=O)[C@H](CC(C)C)NC(=O)[C@H](CC(N)=O)NC(=O)[C@@H](NC(=O)[C@@H](N)Cc1ccc(O)cc1)[C@@H](C)CC)C(=O)N[C@@H](Cc1ccc(O)cc1)C(=O)N[C@@H](CCCN=C(N)N)C(=O)N[C@@H](CC(C)C)C(=O)N[C@@H](CCCN=C(N)N)C(=O)N[C@@H](Cc1ccc(O)cc1)C(N)=O,/,/,15%[60.1 µM],/,/,/,/,
Cc1cc2nccc(C)c2cc1C,/,/,-2%,15%,/,/,/,
Nc1ncc(N=Nc2cc(C(=O)O)ccc2Cl)s1,-29%[11.6 µM],13µM*,79µM*,7.9µM*,?,60*,21*,
O=c1oc2ccccc2c2oc3cc(O)c(O)cc3c12,45µM*,4.5µM*,5µM*,3.2µM*,-111%,21*,21*,Pol kappa inh-2=67*
CN(C)CCCNC(=O)c1ccc(-c2cc(O)c3ncccc3c2)cc1,/,-10%,-14%,-9%,/,47*,?,
Cc1ccn2c(=O)nc(SCC(=O)NCc3ccccc3Cl)nc2c1,?,18µM*,-43%,56µM*,/,67*,60*,Pol kappa inh-2=27*
Fc1ccc(CNc2cc(-c3ccccc3)nc3nncn23)cc1,/,-4%,-10%,25%,-2%,/,/,
O=C1/C(=C/c2ccc(O)c(O)c2)Oc2cc(O)ccc21,?,20µM*,28µM*,?,-30%,24*,34*,
O=C(COC(=O)c1ccc(Br)o1)Nc1ncc([N+](=O)[O-])s1,?,3.2µM*,79µM*,22µM*,/,?,19*,Pol kappa inh-2=11*
CCN1CCN(C(=O)c2cc3cc([N+](=O)[O-])ccc3oc2=O)CC1,-5%,-6%,-11%,-5%,-1%,/,/,
CC(=O)Nc1ccc(NC(=O)CC2Sc3ccccc3NC2=O)cc1 (centres undefined),/,-3%,8%,-2%,8%,/,/,
Cc1ccc(/C=C2/C(=O)c3ccc(C(=O)O)cc3C2=O)o1,13µM*,4µM*,5µM*,?,25µM*,24*,8.5*,Pol kappa inh-2=11*
Cc1ccc(Cl)cc1-n1c(=O)cc(N2CCN(c3ccc(F)cc3)CC2)[nH]c1=O,/,-13%,-5%[60.1 µM],20%,7%,/,/,
SMILES,WRN helicase inh,Pol eta inh-1,Pol kappa inh-1,Pol iota inh,Pol beta inh,POLI cherry-pick,Pol eta inh-2,others
CC(C)COc1ccc(-c2nn(-c3ccccc3)cc2/C=C2/SC(=S)N(CC(=O)O)C2=O)cc1,1%,28µM*,-3%,-15%,23%,75*,67*,
CC(=O)NC(Cc1ccc(O)cc1)C(=O)NCC(N)C(=O)c1ccccc1 (centres undefined),/,/,0%,-10%,/,/,/,
O=C1C(=Cc2cccc(O)c2O)SC(=S)N1CCCN1CCOCC1,-31%[11.6 µM],20µM*,/,/,/,?,?,
O=C(NCc1ccco1)c1ccc([N+](=O)[O-])o1,?,40µM*,?,10µM*,13µM*,42*,54*,
C=C1CCN(C(CC(C)C)C(=O)NCCCc2ccccc2)S(=O)(=O)c2ccccc21 (centres undefined),/,/,-15%,-5%,/,/,/,
O=C1C=C(N2CCCCC2)c2ccccc2C1=O,-20%,20µM*,-10%,8.9µM*,/,34*,24*,
N#Cc1ccccc1S(=O)(=O)N1CCN(C(=O)c2cc3c(s2)CCC3)CC1,-13%[11.6 µM],20µM*,?,?,/,?,?,Pol kappa inh-2=?
COc1cccc(-n2nnc3c(=O)n(CC(=O)N4CCC(C)CC4)cnc32)c1,0%[57.1 µM],-9%,1%,19%,6%,/,/,
CC(Oc1ccccc1)C(=O)N[C@@H]1C(=O)N2C(C(=O)OCC3CCCCC3)C(C)(C)S[C@H]12 (some centres undefined),/,/,-17%,4%,/,/,/,
C/C=C\C=C\C(=O)N1CC2(CC(c3cccc(NC(=O)CC)c3)=NO2)C[C@H]1C(N)=O (some centres undefined),?,35µM*,79µM*,?,-21%,12*,54*,
Cc1cc(C)nc(NS(=O)(=O)c2ccc(NS(=O)(=O)c3ccc(C#N)cc3)cc2)n1,-31%,-13%,-3%,-7%,11%,/,/,
Cc1ccc(-c2csc3ncnc(Sc4nnnn4C4CC4)c23)cc1,/,/,-9%,9%,/,/,/,
